Test systems include RPMI-8226 leukemia; OVCAR-5 ovarian; SK-OV-3 ovarian; IGROV1 ovarian; OVCAR-3 ovarian; HS 578T breast; NCI/ADR-RES ovarian; T-47D breast; OVCAR-4 ovarian; OVCAR-8 ovarian.
Common to all, as to assay: NCI-60 one-dose screen, 48 h (100 = growth as untreated, 0 = no growth, -100 = all killed)
What all share (conditions): 10 µM unless noted

About 83,000 compounds went through this panel and 20% of them were active in at least one assay; those are over-represented in the sample as a whole.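 48-hour exposure, single concentration, 96-well plates; percent growth endpoint where 0 means no net growth. Active: below 10.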 Values without a mark were called inactive. Calls of active or inactive are those of the source.

In the case of `CN(C)c1ccc(-c2ccc3[nH]c(=O)nc(-c4ccc(F)cc4)c3c2)cn1`, the growth in the test with RPMI-8226 leukemia is 46.9%; in the test on OVCAR-5 ovarian it was 79.9%; in the test with SK-OV-3 ovarian it was 36.2%; in the test on IGROV1 ovarian it was 53.8%; in the test on OVCAR-3 ovarian, 6.67% (active); in the test on HS 578T breast it was 28.5%. The growth in the test on NCI/ADR-RES ovarian was 51.7%; in the test with T-47D breast, 36.6%.

Turning to `S=C(Nc1ccc(Cl)cc1)c1ccccn1`, the growth is 96.8% in the test with RPMI-8226 leukemia; 102% in the test on OVCAR-5 ovarian; 96.9% in the test on OVCAR-4 ovarian; 94.3% with SK-OV-3 ovarian; 93.3% in the test on IGROV1 ovarian; 109% with OVCAR-3 ovarian. The growth is 95.9% in the test on HS 578T breast, 96.6% with NCI/ADR-RES ovarian and 79.2% in the test on T-47D breast.

`CCN1CCN(c2ccc(NC(=O)Nc3nc4ccc(-c5ccccc5OC)cc4s3)cc2)CC1`: the growth in the test on RPMI-8226 leukemia is -33% (active); with OVCAR-5 ovarian, -11.5% (active); with OVCAR-4 ovarian, -76.1% (active); with SK-OV-3 ovarian it was -12.5% (active); with IGROV1 ovarian, -71.3% (active); in the test on OVCAR-3 ovarian, -90.5% (active). In addition, the growth with HS 578T breast was -23.2% (active); in the test on NCI/ADR-RES ovarian, -67.3% (active); with T-47D breast, -45.4% (active).

As to `NC(=O)CN1C(=O)c2ccccc2C1=O`, the growth in the test with RPMI-8226 leukemia is 105%; with OVCAR-5 ovarian, 102%; in the test on OVCAR-4 ovarian it was 110%; with SK-OV-3 ovarian, 106%; with IGROV1 ovarian, 105%; with OVCAR-3 ovarian, 106%. Also, the growth is 104% in the test on HS 578T breast, 102% in the test with NCI/ADR-RES ovarian and 89.9% in the test on T-47D breast.

In the case of `CC(=O)[C@@H]1CC[C@]2(C(=O)O)CC[C@]3(C)[C@H](CC[C@@H]4[C@@]5(C)Cc6c([nH]c7ccccc67)C(C)(C)[C@@H]5CC[C@]43C)[C@@H]12`, the growth with OVCAR-8 ovarian was 62.7%; with OVCAR-5 ovarian it was 101%; in the test with OVCAR-4 ovarian, 65.7%; in the test on SK-OV-3 ovarian it was 86.6%; with IGROV1 ovarian it was 86.8%; in the test on OVCAR-3 ovarian it was 54.1%. Further, the growth with HS 578T breast was 73.2%; in the test with NCI/ADR-RES ovarian, 67.6%; in the test on T-47D breast it was 65.5%.

Regarding `Cc1ccn2c3c(c(C(=O)O)c2c1)C(=O)c1ccccc1C3=O`, the growth with RPMI-8226 leukemia was 90.6%; with OVCAR-5 ovarian, 121%; in the test with OVCAR-4 ovarian it was 69.9%; in the test with SK-OV-3 ovarian, 98.3%; in the test on IGROV1 ovarian, 81.3%; in the test on OVCAR-3 ovarian it was 45.6%. For the same molecule, the growth is 43.7% in the test on HS 578T breast, 85.2% with NCI/ADR-RES ovarian and 90.7% with T-47D breast.

Take `Nc1c(C(=O)Nc2cccc3ccccc23)sc2nc3c(cc12)CCCCCC3`: the growth was 30.4% in the test with RPMI-8226 leukemia; 49.3% in the test with OVCAR-5 ovarian; 59% in the test on OVCAR-4 ovarian; 25.7% in the test on SK-OV-3 ovarian; 44.8% in the test on IGROV1 ovarian; -36.8% (active) in the test on OVCAR-3 ovarian. The values for the growth in the test on HS 578T breast, in the test with NCI/ADR-RES ovarian and with T-47D breast were 28.6%, 20.6% and 36.5%, respectively.

With `Cc1nccc2c3ccc(OCc4cn(-c5ccc(Br)cc5)nn4)cc3n(CC(C)C)c12`, the growth is -16.2% (active) in the test on RPMI-8226 leukemia; 68.2% in the test on OVCAR-5 ovarian; 58.8% in the test on OVCAR-4 ovarian; 43.4% with SK-OV-3 ovarian; 67.4% in the test with IGROV1 ovarian; 57.8% in the test on OVCAR-3 ovarian. The growth was 59.4% in the test with HS 578T breast, 32.1% with NCI/ADR-RES ovarian and 36.9% in the test with T-47D breast.

Regarding `Nc1c(C(=O)c2ccccc2)sc2nc(-c3cc4ccccc4o3)cc(-c3ccc(Cl)cc3)c12`, the growth was 82.7% in the test with RPMI-8226 leukemia; 107% with OVCAR-5 ovarian; 98.3% in the test on OVCAR-4 ovarian; 106% in the test with SK-OV-3 ovarian; 55.8% with IGROV1 ovarian; 85.1% with OVCAR-3 ovarian. For the same molecule, the growth in the test with HS 578T breast is 136%; in the test with NCI/ADR-RES ovarian, 108%; in the test with T-47D breast, 90%.

As to `COc1cc2c(cc1OCCCOc1cc3c(cc1OC)C(=O)N1CC(F)(F)C[C@H]1C=N3)N=C[C@@H]1CC(F)(F)CN1C2=O`, the growth with RPMI-8226 leukemia is -30.7% (active); in the test with OVCAR-5 ovarian, 14.2%; with OVCAR-4 ovarian, 35.2%; with SK-OV-3 ovarian, 46.2%; in the test with IGROV1 ovarian it was 0.757% (active); in the test on OVCAR-3 ovarian it was 22.8%. The growth in the test with HS 578T breast was -8.37% (active); in the test on NCI/ADR-RES ovarian, 76.9%; in the test on T-47D breast, 27.7%.

For the molecule `COc1cc(C)ccc1Oc1nc(Nc2ccc(N3CCOCC3)cc2)ncc1N=Cc1cc(C(F)(F)F)cc(C(F)(F)F)c1`, the growth was 63% in the test with OVCAR-8 ovarian; 75.7% with OVCAR-5 ovarian; 71% in the test on OVCAR-4 ovarian; 43.3% in the test on SK-OV-3 ovarian; 33.4% in the test with IGROV1 ovarian; 76.5% with OVCAR-3 ovarian. Besides, the growth is 61.9% with HS 578T breast, 69.9% in the test on NCI/ADR-RES ovarian and 57.7% with T-47D breast.

For `C/C(=C\c1cnc(C)s1)[C@@H]1C[C@@H]2O[C@@H]2CCC[C@H](C)[C@H](O)[C@@H](C)C(=O)C(C)(C)[C@@H](O)CC(=O)O1`, the growth in the test on RPMI-8226 leukemia is 23.2%; with OVCAR-5 ovarian, 38.9%; in the test on OVCAR-4 ovarian it was 52.5%; with SK-OV-3 ovarian it was 24.4%; with IGROV1 ovarian it was 38.7%; in the test on OVCAR-3 ovarian, 2.54% (active). Moreover, the results for the growth in the test with HS 578T breast, in the test with NCI/ADR-RES ovarian and in the test with T-47D breast were 39.1%, 6.61% (active) and 33.6%, respectively.

For `CCOC(=O)c1c(C)nc2c(c1N)/C(=C/c1cccs1)C(=O)N2c1ccc(OC)cc1`, the growth in the test with RPMI-8226 leukemia was 74.5%; with OVCAR-5 ovarian, 102%; with OVCAR-4 ovarian it was 13.9%; with SK-OV-3 ovarian it was 36.6%; in the test with IGROV1 ovarian, 45.7%; in the test with OVCAR-3 ovarian, 32.3%. In addition, the growth was 25% in the test with HS 578T breast, 29% in the test on NCI/ADR-RES ovarian and 19% with T-47D breast.

Take `COc1ccc2c(c1)C1(C(=O)N2)C(C#N)=C(c2ccccc2)Nc2c1c(-c1ccccc1)nn2-c1ccccc1` (stereo not given): the growth in the test with RPMI-8226 leukemia was 67.6%; with OVCAR-5 ovarian, 83.1%; with OVCAR-4 ovarian it was -1.01% (active); in the test on SK-OV-3 ovarian, 78.8%; in the test with IGROV1 ovarian, 49.6%; in the test on OVCAR-3 ovarian it was -69.2% (active). Also, the growth in the test on HS 578T breast was 40%; in the test with NCI/ADR-RES ovarian, 92.7%; in the test on T-47D breast, 63.4%.

The values are drawn from PubChem BioAssay (NCI).
